S1P3 antagonist: antagonists of human S1P3 receptor; hit rate 0.27% among 170,000; Q99500; inhibition, % at 4.98 µM; CHO S1P3 NFAT-BLA reporter, FRET fluorescence, antagonist mode;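 active = inhibition above the plate cutoff, the mean inhibition of test wells on that plate plus 3 SD, cut at about 28% in these data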;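 also: cells challenged with S1P at its EC80 of 0.8 µM; blue over green emission ratio from cleaved BLA substrate after 4 h stimulation; 0% = S1P-stimulated wells and 100% = unstimulated DMSO-only wells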
Cl transport mod: KCC2 (human) Cl- transport modulation; Q9H2X9; KCC2 cells, thallium flux FluoZin-2 fluorescence; B-score of Tl+ flux slope (higher = more flux/activation; lower = inhibition) at 10 µM; hit rate 2.2% among 190,000;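 active = thallium flux slope and its plate-corrected score both differing from the plate sample mean at a set confidence after two filtering rounds, in either direction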;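 also: slope of fluorescence scaled to starting intensity during 10 to 20 s after thallium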
Target sequence (Q9H2X9 whole entry, looked up): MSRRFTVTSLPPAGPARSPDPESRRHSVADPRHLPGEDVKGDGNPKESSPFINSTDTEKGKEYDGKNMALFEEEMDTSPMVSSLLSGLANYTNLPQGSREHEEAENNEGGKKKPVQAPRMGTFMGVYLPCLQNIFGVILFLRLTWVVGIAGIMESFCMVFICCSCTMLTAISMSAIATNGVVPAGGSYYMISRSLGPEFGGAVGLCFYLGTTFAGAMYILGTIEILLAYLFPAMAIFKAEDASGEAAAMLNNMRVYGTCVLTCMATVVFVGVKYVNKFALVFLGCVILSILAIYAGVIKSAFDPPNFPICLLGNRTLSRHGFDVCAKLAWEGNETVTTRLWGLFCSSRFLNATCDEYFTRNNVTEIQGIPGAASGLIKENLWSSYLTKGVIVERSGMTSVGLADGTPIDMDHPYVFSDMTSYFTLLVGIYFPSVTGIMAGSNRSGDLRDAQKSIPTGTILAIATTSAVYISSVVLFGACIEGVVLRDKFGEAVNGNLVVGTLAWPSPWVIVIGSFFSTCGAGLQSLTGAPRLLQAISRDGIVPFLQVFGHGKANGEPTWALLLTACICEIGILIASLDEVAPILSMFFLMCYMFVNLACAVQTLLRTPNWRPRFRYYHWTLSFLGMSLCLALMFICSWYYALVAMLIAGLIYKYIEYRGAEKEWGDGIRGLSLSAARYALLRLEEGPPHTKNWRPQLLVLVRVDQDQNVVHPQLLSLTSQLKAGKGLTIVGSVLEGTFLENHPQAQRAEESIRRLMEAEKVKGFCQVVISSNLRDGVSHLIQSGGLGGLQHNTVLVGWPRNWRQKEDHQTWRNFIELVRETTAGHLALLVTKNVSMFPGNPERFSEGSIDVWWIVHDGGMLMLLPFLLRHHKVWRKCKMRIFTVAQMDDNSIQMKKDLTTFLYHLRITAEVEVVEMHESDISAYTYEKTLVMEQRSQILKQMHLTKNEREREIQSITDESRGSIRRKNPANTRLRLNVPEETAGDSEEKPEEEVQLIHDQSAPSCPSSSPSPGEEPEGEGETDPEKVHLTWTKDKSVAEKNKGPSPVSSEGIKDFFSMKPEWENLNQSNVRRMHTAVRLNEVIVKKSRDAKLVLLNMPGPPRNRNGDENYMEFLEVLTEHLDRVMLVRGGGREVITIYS
EP2 modulator: modulates human prostaglandin E2 receptor EP2 signaling; EP2-expressing cells, cAMP HTRF FRET, PGE2 co-stimulation; induction, % at 25 µM; hit rate 0.83% among 260,000; AID 940;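 active = compounds whose cAMP rise, as percent of the full-agonist control response, exceeds 60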;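 also: rat C6 glioma line stably carrying human EP2 under a CMV promoter; the protocol text gives 20 µM as final concentration; 100% = response of wells given 1 µM PGE2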
PGE2 EP2 inh: EP2 receptor (human) inhibition | P43116 | C6 glioma cells expressing human EP2, cAMP TR-FRET; cells stimulated with saturating PGE2 | inhibition, % at 25 µM | hit rate 0.52% among 260,000;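 active = percent inhibition above 40 after rounding to a whole number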;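 also: rat C6 glioma host cells with rolipram phosphodiesterase inhibitor present; the protocol text gives 20 µM as final concentration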
KCC2 sec1: KCC2 (human) modulation, secondary assay | HEK293-KCC2, thallium flux, FluoZin2 fluorescence; active compounds read high | hit rate 15% among 3,700 | shares compounds with Cl transport mod | normalised thallium flux (F/F0 slope) at 10 µM | AID 1713;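 active = thallium flux slope above the same plate's solvent-only control mean plus 3 SD; inconclusive = the two replicate wells disagree; inactive = no significant difference from solvent-only control wells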
KCC2 bumet counter: bumetanide-insensitive thallium flux in KCC2 cells with ouabain, counter-screen; shares compounds with Cl transport mod; HEK293-KCC2 + bumetanide/ouabain, thallium flux FluoZin2; active compounds read high; normalized thallium flux at 10 µM; hit rate 49% among 3,700; AID 1714;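 active = thallium entry rate above the same plate's blocked-transporter control wells by more than 3 SD; inconclusive = the two repeat wells disagree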;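 also: raw slope of fluorescence over initial fluorescence between 10 and 20 s after thallium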
KCC2 secondary2: confirmation of human KCC2 transport modulators; shares compounds with Cl transport mod; HEK293-KCC2, thallium flux FluoZin2 fluorescence; actives lie on both sides; F/F0 rise rate, 10–20 s post-thallium; normalized thallium flux at 10 µM; hit rate 23% among 3,700; AID 1715;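 active = thallium flux slope more than 3 SD above or below the plate's solvent-only control mean, mostly below; inconclusive = the two repeat wells disagreed; inactive = no significant shift from solvent-only controls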;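 also: raw slope with 0.1% DMSO as baseline and bumetanide as block control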
HEK counter1: acts in parental HEK cells, KCC2 counter-screen. shares compounds with Cl transport mod. HEK293 parental cells, thallium flux FluoZin2, ouabain; baseline-ratio fluorescence slope, 10–20 s after thallium. thallium flux rate (normalised fluorescence) at 10 µM. hit rate 46% among 3,700. AID 1716;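 active = thallium flux rate significantly above the same plate's solvent-only control wells, beyond their mean plus 3 SD; inconclusive = the two replicate wells gave conflicting results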
KCC2 ouabain: modulates human KCC2 on retest with ouabain; shares compounds with Cl transport mod; HEK293-KCC2, thallium flux FluoZin2 fluorescence; bidirectional: low = inhibitor, high = activator; raw Tl+ flux slope (below DMSO = inhibition, above = activation) at 10 µM; hit rate 48% among 3,700; AID 1717;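 active = thallium flux slope beyond 3 SD from same-plate DMSO control mean in most replicates, usually higher, sometimes lower; inconclusive = repeat tests gave conflicting results; inactive = no significant difference from controls in most replicates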;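 also: slope of initial-normalized fluorescence between seconds 10 and 20 after thallium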
HEK293 Tl flux2: parental HEK flux effect, counter-screen 2; shares compounds with Cl transport mod; HEK293 parental, thallium flux FluoZin-2 fluorescence slope; thallium flux slope at 10 µM; hit rate 33% among 3,700; AID 1718;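 active = thallium flux slope above the same plate's solvent-control mean plus 3 SD in both duplicate wells; inconclusive = duplicate wells that disagreed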;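 also: run without ouabain in cells lacking the KCC2 cotransporter; slope of fluorescence scaled to its starting value between 10 and 20 s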
Numbers without * were called inactive; ? = inconclusive; nt = not tested or not shown. Compounds with a hit are over-represented: about 3.1% of the library has one in this group of screens.

SMILES | S1P3 antagonist | Cl transport mod | EP2 modulator | PGE2 EP2 inh | KCC2 sec1 | KCC2 bumet counter | KCC2 secondary2 | HEK counter1 | KCC2 ouabain | HEK293 Tl flux2
Cc1ccc2nc(NCc3ccccc3)c(C=NCc3cccnc3)c(=O)n2c1 | 10.3 | 0.122 | 48.7 | 6.0 | nt | nt | nt | nt | nt | nt
COc1ccc([N+](=O)[O-])cc1NCc1ccccc1 | 20.6 | -3.8* | 18.7 | 15.4 | 0.0066 | 0.00407 | 0.0286 | 0.00532* | 0.0143* | 0.00961
O=C(Nc1nnc(CCS(=O)(=O)c2cc(Cl)ccc2Cl)s1)c1cccs1 | nt | nt | -24.2 | 6.5 | nt | nt | nt | nt | nt | nt
CCn1c2c(c3cc(Br)ccc31)CCC/C2=N\O | -4.1 | 0.522 | 50.3 | 18.9 | nt | nt | nt | nt | nt | nt
C/C(=N\NC(=O)c1ccc(Br)cc1)C1C(=O)c2ccccc2C1=O | nt | -5.38* | -40.9 | nt | 0.00593 | 0.00454 | 0.0228* | 0.00859 | ? | 0.0123
CCOC(=O)c1sc(CS(=O)(=O)c2ccc(Cl)cc2)nc1C | 2.2 | 0.144 | 5.3 | 9.5 | nt | nt | nt | nt | nt | nt
CCc1nc2ccccc2n1CCc1ccccc1 | -7.7 | -1.24 | -27.2 | 3.4 | nt | nt | nt | nt | nt | nt
O=C(CN1C(=O)c2ccccc2C1=O)N1CCCCC1 | -6.4 | 1.6 | 16.6 | 10.8 | nt | nt | nt | nt | nt | nt
O=c1[nH]c(=O)n(C2CCCO2)cc1F (configuration not stated) | -7.9 | 7.51* | 34.1 | 11.1 | 0.0109 | 0.00642 | 0.0368 | 0.00391 | 0.0206 | 0.0118
C=CCn1c2cc(C)sc2c2cnn(CC(=O)N3CCc4ccccc43)c(=O)c21 | nt | nt | -126.3 | nt | nt | nt | nt | nt | nt | nt
CCC(Oc1ccccc1)C(=O)Nc1ncc([N+](=O)[O-])s1 (configuration not stated) | -11.2 | -2.78* | -11.4 | 6.8 | 0.00773 | ? | 0.0326 | 0.00703 | 0.0166* | 0.0109
Cc1cccc(Nc2nnc(SCC(=O)Nc3cccc(S(=O)(=O)N4CCCCC4)c3)s2)c1 | 7.3 | -5.14* | -23.7 | 6.3 | 0.00719 | 0.00513 | ? | ? | 0.0145* | 0.00994
O=C(Nc1ccccc1N1CCCCC1)c1ncoc1-c1ccc(F)cc1 | -1.5 | 2.14* | 63.4* | 8.6 | 0.00858 | 0.00552 | 0.0303 | 0.008 | 0.0178 | 0.0115
CC(=O)NNC(=S)NC(=O)c1ccc(C)cc1 | -5.5 | 2.07 | 26.2 | 8.3 | nt | nt | nt | nt | nt | nt
O=C(O)c1ccccc1-c1ccccc1C(=O)Nc1ccc(-c2nc3cc(Cl)ccc3o2)cc1 | 7.6 | -3.66* | -24.2 | 16.9 | 0.00751 | 0.00484 | 0.019* | 0.00767 | 0.0118* | 0.0105
COc1ccc(C(NC(=O)c2cnc(SC)nc2)c2ccncc2)cc1 (configuration not stated) | nt | nt | 10.5 | 11.8 | nt | nt | nt | nt | nt | nt
Cn1c(=O)c([N+](=O)[O-])c(NCc2ccccc2Cl)c2ccccc21 | 4.4 | -4.51* | 25.4 | 6.8 | 0.00779 | 0.004 | ? | 0.00626* | ? | ?
O=S(=O)(Nc1ncnc2sc3c(c12)CCC3)c1ccc2ccccc2c1 | nt | -3.1* | -21.6 | 17.0 | 0.00764 | 0.00562* | 0.0287 | 0.0076 | 0.0164 | 0.0102
Cc1ccc(Cl)cc1NC(=S)N/N=C/c1cccc2ccccc12 | 5.2 | 29.9* | -34.5 | 10.6 | 0.00911 | 0.0353* | 0.0326 | ? | 0.0282* | 0.0135
CCOC(=O)c1cc(-c2cccc(C(F)(F)F)c2)nc2nc(SC)[nH]c(=O)c12 | -1.6 | -1.91 | 23.7 | 14.7 | nt | nt | nt | nt | nt | nt
COC(=O)c1sc(=S)n(Cc2ccccc2)c1C | 12.0 | -2.17 | 19.9 | 5.1 | nt | nt | nt | nt | nt | nt
O=C(NC(=S)Nc1ccccc1N1CCCC1)c1cccc(F)c1 | -2.3 | 39.4* | -26.4 | 5.1 | 0.00615 | 0.0619* | 0.0429* | 0.0275* | 0.046* | 0.0277*
Cc1oc(-c2cc(F)ccc2F)nc1CN(C)Cc1ccc2nccnc2c1 | -4.8 | 0.704 | -5.5 | 9.7 | nt | nt | nt | nt | nt | nt
CCn1c(N2CCC(C(=O)NCC3CC3)CC2)nc2ccccc21 | nt | nt | 4.9 | nt | nt | nt | nt | nt | nt | nt
COC(=O)c1cc2sc(Cl)cc2n1CC(=O)Nc1ccc(OC)c(OC)c1OC | 39.2 | nt | -18.0 | 10.3 | nt | nt | nt | nt | nt | nt
SMILES | S1P3 antagonist | Cl transport mod | EP2 modulator | PGE2 EP2 inh | KCC2 sec1 | KCC2 bumet counter | KCC2 secondary2 | HEK counter1 | KCC2 ouabain | HEK293 Tl flux2
O=C(NNC(=S)NC(=O)C12CC3CC(CC(C3)C1)C2)c1ccncc1 | nt | nt | -10.5 | 15.0 | 0.0166* | 0.0378* | 0.0359 | 0.0196* | 0.0292 | 0.0135*
O=C(c1ccc(COc2ccccc2Cl)o1)N1CCN(Cc2ccc3c(c2)OCO3)CC1 | 0.2 | -1.6 | -34.8 | 11.1 | 0.00698 | 0.0056 | 0.0289 | 0.00618 | ? | 0.0102
O=S(=O)(NCc1ccco1)c1ccc2c(c1)Cc1ccccc1-2 | 10.9 | -3.99* | -22.0 | 5.2 | 0.00624 | 0.0045 | 0.0268 | ? | ? | 0.0106
O=C(CSc1nnc(-c2ccc(S(=O)(=O)N3CCCC3)cc2)o1)Nc1nccs1 | nt | nt | -6.3 | 5.7 | nt | nt | nt | nt | nt | nt
CCOCCCNCC(O)c1ccccc1 (configuration not stated) | -1.4 | 0.562 | 5.2 | 4.8 | nt | nt | nt | nt | nt | nt
O=C1c2ccccc2C(Nc2ccc(S(=O)(=O)N3CCCCC3)cc2)N1Cc1ccco1 (configuration not stated) | nt | -5.14* | -6.2 | 10.5 | 0.00679 | 0.00428 | ? | 0.0062* | 0.0143* | 0.00984
N/C(=N\OC(=O)COc1ccc2ccccc2c1Br)c1cccnc1 | 1.3 | -0.861 | 58.9 | 23.3 | nt | nt | nt | nt | nt | nt
Cn1c(-c2sc3cc(C(F)(F)F)cnc3c2-c2cccs2)n[nH]c1=S | -15.5 | 10.4* | -8.4 | 12.1 | 0.00898 | 0.0154* | 0.0311 | 0.00991* | ? | 0.00998
CCSC1=N/C(=C/c2ccsc2)C(=O)N1c1ccccc1 | -1.5 | -4.72* | 33.5 | 3.3 | 0.00927 | 0.00623 | 0.0342 | 0.00714 | 0.0219 | 0.0106
Cc1cccc2c(-c3ccccc3)cc(=O)[nH]c12 | nt | -0.764 | 43.6 | 4.3 | nt | nt | nt | nt | nt | nt
CC[C@H](Cn1nc(-c2cccs2)ccc1=O)NC(=O)Cn1cnc2ccccc2c1=O | nt | nt | -4.1 | nt | nt | nt | nt | nt | nt | nt
CC(C)OC(=O)CSc1ncnc2c1cnn2Cc1ccccc1 | 7.3 | -3.55* | 5.6 | 10.0 | 0.00957 | 0.00717 | 0.0318 | 0.0074 | 0.019 | 0.011
CCOc1ccc(Cc2nnc(SCC(=O)c3ccc(OC)cc3)o2)cc1 | nt | 0.642 | -24.4 | 5.2 | nt | nt | nt | nt | nt | nt
O=C(O)c1n[nH]c2ccccc12 | nt | -0.549 | 24.5 | 4.1 | nt | nt | nt | nt | nt | nt
CC(=O)Nc1ccc(Nc2cc(C)nc3c(-c4ccccc4)cnn23)cc1 | -5.7 | -3.92* | -21.0 | 13.5 | 0.00781 | 0.00917* | 0.032 | 0.00735 | 0.0203 | 0.0106

Screens from PubChem.
